Values joined by “and” are separate entries in the source; they are usually repeats but may differ in a detail not shown here. Equal values may be shown once. Active and inactive are the calls of the source.
Test: A549 lung cancer cell viability effects, profiling panel, resazurin fluorescence, 24 h, PK04 Diversity Set (AID 1171); also: test concentration not given here
Conditions: higher = more signal, called active from +8 up or from −8 down

| Structure (SMILES) | z-score |
| --- | --- |
| COC(=O)C1=C(C)N(Cc2ccccc2)[C@]23O[C@](C(=O)OC)(C(=O)N2[C@@H]1c1ccccc1)[C@@H](C(=O)OC)[C@H]3C(=O)OC | 0.415 (inactive) and -0.804 (inactive) |
| CO[C@@H]1COC(=O)CC=C[C@H](C)COC(=O)[C@H](C)NC(=O)CC=C[C@H]1C | 0.162 (inactive) |
| COC(=O)C1=C(C)N(Cc2ccccc2)C2=C(C(C)=O)[C@H](c3ccccc3)[C@@](O)(C(=O)OC)C(=O)N2[C@@H]1c1ccccc1 | 1.78 (inactive) and 0.197 (inactive) |
| C[N+](C)(C)CCCCNC(=O)[C@H]1C[C@H]2C(=O)N[C@@H](CCCC[N+](C)(C)C)C(=O)N2[C@H]1c1cccc(OCCO)c1 | -0.964 (inactive) and -0.711 (inactive) |
| CCOC(=O)NN=C1C[C@@H](O)[C@@H](O)[C@@H]2[C@@H]3C(=O)N(Cc4ccc5c(c4)OCO5)C(=O)[C@@H]3CC[C@@H]12 | 0.0533 (inactive) |
| C[N+](C)(C)CCCCNC(=O)[C@H]1C[C@H]2C(=O)N[C@@H](CCCC[N+](C)(C)C)C(=O)N2[C@H]1c1ccc(O)cc1 | -0.471 (inactive) and -0.706 (inactive) |
| O=c1n(-c2ccccc2)c(=O)n2n1CC[C@@H]1C(=NOC[C@@H](O)COCc3ccco3)[C@H]3O[C@H]3[C@@H](O)[C@@H]12 | -1.03 (inactive) and -0.872 (inactive) |
| C=C[C@@H](C)[C@H](O)c1ccc(O)c2ccccc12 | -0.28 (inactive) and -0.0127 (inactive) |
